Data: PubChem BioAssay AID1645838 (ICCB-Longwood Screening Facility, Harvard Medical School, 2021)
“And” between values parts separate entries of the source, which are not always exact repeats. Equal entries are not always repeated. Hit rate of the full screen: of about 2,000 compounds, about 100 (5%) were called active. No stated cut-off is given here; in the data, active means z-score above about 2; inactive means the rest. For the sample, actives were picked, then their nearest neighbours and some compounds at random. More than one record can exist for a structure, and the calls need not agree.

Assay: supercomplex reporter luminescence per Hoechst cell count – Hoechst nuclei count (AID 1645838);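 further: control cybrid cells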;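 on z-score: higher means more mitochondrial supercomplex formation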
Settings: Cells, luminescence/Hoechst cell count ratio; for z-score: stronger effect = higher value; for cell count: measured here: cell number, Hoechst nuclei count
[1] = library stock concentration (final well concentration not given) 80 uM
[2] = library stock concentration (final well concentration not given) 400 uM
[3] = library stock concentration (final well concentration not given) 2 mM
[4] = library stock concentration (final well concentration not given) 10 mM
[5] = library stock concentration (final well concentration not given) 46 uM
[6] = library stock concentration (final well concentration not given) 278 uM
[7] = library stock concentration (final well concentration not given) 1.67 mM

With Cc1nc2ccc(-n3ncc(C(=O)c4cc5ccccc5[nH]4)c3N)cc2[nH]1 the z-score [1] was -0.114 (inactive), the z-score [2] was -0.221 (inactive) and the z-score [3] was -0.0631 (inactive). For the same compound, the z-score [4] was 5.29 (active), the cell count [1] was 5810 and the cell count [2] was 5920. For the same compound, the cell count [3] was 5510 and the cell count [4] was 3410.

With CCCCC[C@H](O)/C=C/[C@H]1[C@H](O)CC(=O)[C@@H]1C/C=C\CCCC(=O)OCC(O)CO (stereo partly drawn) the z-score was 0.364 (inactive) and the cell count was 5190.

In the case of CCCNC1CCc2nc(N)sc2C1 (stereo not drawn), the z-score [1] is reported as -0.399 (inactive), the z-score [2] is reported as -0.375 (inactive) and the z-score [3] is reported as -0.412 (inactive). The z-score [4] was -0.168 (inactive), the cell count [1] was 6960 and the cell count [2] was 6720. The cell count [3] was 6830 and the cell count [4] was 6380.

For CCOc1ccc(S(=O)(=O)N(CC(=O)N=Nc2c(O)[nH]c3ccccc23)c2ccccc2)cc1, the outcome (library stock 10 mM) was “inactive; censored for cell count”, the z-score [1] was 0.0734 (inactive) and the z-score [2] was 0.0751 (inactive). For the same compound, the z-score [3] was 0.419 (inactive), the cell count [1] was 5190 and the cell count [2] was 5160. It also gave a cell count [3] of 4350.

With CC/C=C\C/C=C\C/C=C\C/C=C\CCCCC(=O)OCC the z-score was -0.596 (inactive) and the cell count was 5380.

For Nc1nccc2c1ncn2C1C=C(CO)C(O)C1O (stereo not drawn), the outcome (library stock 10 mM) was “inactive; censored for cell count”, the z-score [5] was -0.246 (inactive) and the z-score [6] was 0.747 (inactive). For the same compound, the z-score [7] was 2.95 (active), the cell count [5] was 5790 and the cell count [6] was 4240. The cell count [7] was 1810.

With CCCCCCCCCCCC(=O)NC[C@]1(C)CCC[C@]2(C)c3ccc(C(C)C)cc3CC[C@@H]12 the z-score was 0.0192 (inactive) and the cell count was 4880.

For CCCCCCCCCCCCCCCC(=O)OC[C@@H](O)COP(=O)(O)O, the z-score was 0.759 (inactive) and the cell count was 4710.

In the case of CC(=O)O[C@@]12C[C@@H](C)[C@@]3(O)[C@@H](C=C(CO)C[C@]4(O)C(=O)C(C)=C[C@@H]34)[C@@H]1C2(C)C, the z-score is reported as 2.36 (active) and the cell count is reported as 5140.

With CCCCC[C@H](O)/C=C/[C@H]1C=CC(=O)[C@@H]1CCCCCCC(=O)O the z-score was 0.664 (inactive) and the cell count was 4830.

With Cc1nc(Nc2n[nH]c3c2CN(C(=O)NC(CN(C)C)c2ccccc2)C3(C)C)c2sccc2n1 (stereo not drawn) the outcome (library stock 1.67 mM) was “inactive; censored for cell count”, the outcome (library stock 10 mM) was “inactive; censored for cell count” and the z-score [5] was 0.353 (inactive). For the same compound, the z-score [6] was 1.68 (inactive), the cell count [5] was 4470 and the cell count [6] was 2250.

For Cc1cccc(Nc2nc(-c3ccncc3)cs2)c1, the z-score was -0.555 (inactive) and the cell count was 5440.

For Oc1ccc(Nc2nc(-c3ccc(Cl)cc3)cs2)cc1, the z-score was -0.695 (inactive), the z-score [1] was 0.00338 (inactive) and the z-score [2] was -0.177 (inactive). For the same compound, the z-score [3] was -0.154 (inactive), the z-score [4] was 1.99 (active) and the cell count was 4930. It also gave a cell count [1] of 5690, a cell count [2] of 5570 and a cell count [3] of 5530. The cell count [4] was 2610.

With COc1cccc(OC)c1-c1ccc(CC(NC(=O)c2c(Cl)cccc2Cl)C(=O)O)cc1 (stereo not drawn) the z-score [5] was -0.0712 (inactive), the z-score [6] was -0.126 (inactive) and the z-score [7] was -0.192 (inactive). The z-score [4] was -0.205 (inactive), the cell count [5] was 5760 and the cell count [6] was 5740. For the same compound, the cell count [7] was 5820 and the cell count [4] was 5840.

In the case of CCCCCCCCCCCCCCCC(=O)OC[C@@H](O)COP(=O)([O-])OCC[N+](C)(C)C, the outcome is reported as “inactive; censored for cell count”.

For COc1cc(Nc2c(C#N)cnc3cc(OCCCN4CCN(C)CC4)c(OC)cc23)c(Cl)cc1Cl, the outcome (library stock 10 mM) was “inactive; censored for cell count”, the z-score [5] was -0.0511 (inactive) and the z-score [6] was 0.0803 (inactive). The z-score [7] was 2.12 (active), the cell count [5] was 5680 and the cell count [6] was 5890. It also gave a cell count [7] of 3280.

In the case of COc1cc2c(Oc3ccc4[nH]c(C)cc4c3F)ncnc2cc1OCCCN1CCCC1, the z-score [5] is reported as -0.259 (inactive), the z-score [6] is reported as -0.207 (inactive) and the z-score [7] is reported as -0.199 (inactive). The z-score [4] was 0.419 (inactive), the cell count [5] was 4900 and the cell count [6] was 4920. The cell count [7] was 4790 and the cell count [4] was 3820.

With COc1cc2ncnc(Nc3ccc(F)c(Cl)c3)c2cc1OCCCN1CCOCC1 the z-score [1] was 0.183 (inactive), the z-score [2] was 0.0655 (inactive) and the z-score [3] was 0.641 (inactive). The z-score [4] was 1.23 (inactive), the cell count [1] was 5740 and the cell count [2] was 5370. It also gave a cell count [3] of 5790 and a cell count [4] of 4940.

With CC1CN(Cc2ccccc2)CC1c1nc2c(cnn2C2CCOCC2)c(=O)[nH]1 (stereo not drawn) the z-score [1] was -0.245 (inactive), the z-score [2] was -0.201 (inactive) and the z-score [3] was -0.281 (inactive). For the same compound, the z-score [4] was -0.05 (inactive), the cell count [1] was 6480 and the cell count [2] was 6460. It also gave a cell count [3] of 6500 and a cell count [4] of 5630.

With CCCCCOc1ccccc1C(O)CC#CCCCC(=O)OC (stereo not drawn) the z-score was -0.738 (inactive) and the cell count was 4890.

With COc1cc(C)c(Sc2cnc(NC(=O)c3ccc(CNC(C)C(C)C)cc3)s2)cc1C(=O)N1CCN(C(C)=O)CC1 (stereo not drawn) the outcome (library stock 10 mM) was “inactive; censored for cell count”, the z-score [1] was -0.488 (inactive) and the z-score [2] was -0.307 (inactive). The z-score [3] was 0.194 (inactive), the cell count [1] was 4600 and the cell count [2] was 4380. It also gave a cell count [3] of 4120.

For CC(CSC(=O)c1ccccc1)C(=O)N1CC(Sc2ccccc2)CC1C(=O)O (stereo not drawn), the z-score [1] was -0.846 (inactive), the z-score [2] was -0.854 (inactive) and the z-score [3] was -0.642 (inactive). The z-score [4] was -0.914 (inactive), the cell count [1] was 6770 and the cell count [2] was 5990. The cell count [3] was 6700 and the cell count [4] was 6110.

In the case of CCCCC[C@H](O)/C=C/[C@@H]1[C@@H](C/C=C\CCCC(=O)N(CC)CC)[C@@H](O)C[C@H]1O, the z-score is reported as -1.04 (inactive) and the cell count is reported as 5830.

In the case of NC(=O)c1noc(C(CCCC2CCCCC2)CC(=O)NO)n1 (stereo not drawn), the z-score [5] is reported as -0.365 (inactive), the z-score [6] is reported as -0.421 (inactive) and the z-score [7] is reported as -0.0342 (inactive). The z-score [4] was 2.42 (active), the cell count [5] was 6320 and the cell count [6] was 6380. For the same compound, the cell count [7] was 5390 and the cell count [4] was 2560.

With C=C1C(=O)O[C@H](CCCCCCCC)[C@H]1C(=O)O the z-score was -0.4 (inactive) and the cell count was 5960.

With CCCCC/C=C\CCCCCCCCCCCCC(=O)O the z-score was -0.87 (inactive) and the cell count was 5480.

For COc1ccc(CCCOC(Cn2ccnc2)c2ccc(OC)cc2)cc1 (stereo not drawn), the z-score was 0.304 (inactive) and the cell count was 4930.

For CN(C)CCCCCCOc1ccc(-n2ccnc2)cc1, the z-score was 2.07 (active) and 0.161 (inactive) and the cell count was 4900 and 5850.

For NC(=O)C(c1ccccc1)(c1ccc(F)cc1)c1ccc(F)cc1, the z-score [5] was -0.117 (inactive), the z-score [6] was 0.34 (inactive) and the z-score [7] was -0.0437 (inactive). For the same compound, the z-score [4] was 0.799 (inactive), the cell count [5] was 6820 and the cell count [6] was 6540. It also gave a cell count [7] of 6770 and a cell count [4] of 6720.

In the case of O=C1C(Nc2ccccc2)=CC(=O)c2ncccc21, the z-score is reported as 0.666 (inactive) and the cell count is reported as 3000.

With O=C(NNS(=O)(=O)c1ccccc1C(F)(F)F)c1cc2cc(Cl)ccc2o1 the z-score [5] was -0.12 (inactive), the z-score [6] was -0.121 (inactive) and the z-score [7] was -0.307 (inactive). For the same compound, the z-score [4] was -0.0108 (inactive), the cell count [5] was 7080 and the cell count [6] was 6790. The cell count [7] was 7310 and the cell count [4] was 6850.
